WT yeast gro inh: growth inhibition of WT strain, primary screen, mitochondrial fusion inhibitor project, WT and mutant strains, chemical genetic. mitochondrial fusion phenotypic screen. inhibition, % at 10 µM. 2.1% of 190,000 active. AID 1362, 2008; in the data active = inhibition above about 58%; tested in S. cerevisiae
PKD1 inh: inhibitors of human PKD1 kinase, biochemical, fluorescence polarization; Serine/threonine-protein kinase D1 (Homo sapiens), Q15139; PKD1 kinase fluorescence polarization assay; inhibition, % (test concentration not listed); 0.056% of 200,000 active; in the data active = inhibition above about 50%
zVAD death inh: inhibitors of zVAD-triggered necroptosis, primary screen, L929 cells; L929 zVAD necroptosis rescue, ATP luminescence, 24 h; with zVAD 60 µM; viability rescue, % at 10 µM; 0.38% of 220,000 active; AID 1377, 2008;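 active = activation, scaled between plate controls, above about 75%, limit read from the data; inactive = activation under that limit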
PERK inhibitor: block of dimerizer-induced PERK translation repression, primary screen, PERK inhibitor project, CHO PERK-DD cells, SEAP luminescence, HTS | AID 1416, 2008 | 0.17% of 220,000 active | inhibition, % at 5.6 µM | CHO PERK-DD fusion, SEAP luminescence translation reporter | Eukaryotic translation initiation factor 2-alpha kinase 3 (Homo sapiens), Q9NZJ5;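 active = inhibition above the mean inhibition of all tested compounds plus 3 SD, set separately per screening campaign, cut at about 2.9% in these data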;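 note: PERK kinase domain activated by AP20187 dimerizer at 100 nM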
Target sequence (Q9NZJ5 whole entry, looked up, the tested form may be a part): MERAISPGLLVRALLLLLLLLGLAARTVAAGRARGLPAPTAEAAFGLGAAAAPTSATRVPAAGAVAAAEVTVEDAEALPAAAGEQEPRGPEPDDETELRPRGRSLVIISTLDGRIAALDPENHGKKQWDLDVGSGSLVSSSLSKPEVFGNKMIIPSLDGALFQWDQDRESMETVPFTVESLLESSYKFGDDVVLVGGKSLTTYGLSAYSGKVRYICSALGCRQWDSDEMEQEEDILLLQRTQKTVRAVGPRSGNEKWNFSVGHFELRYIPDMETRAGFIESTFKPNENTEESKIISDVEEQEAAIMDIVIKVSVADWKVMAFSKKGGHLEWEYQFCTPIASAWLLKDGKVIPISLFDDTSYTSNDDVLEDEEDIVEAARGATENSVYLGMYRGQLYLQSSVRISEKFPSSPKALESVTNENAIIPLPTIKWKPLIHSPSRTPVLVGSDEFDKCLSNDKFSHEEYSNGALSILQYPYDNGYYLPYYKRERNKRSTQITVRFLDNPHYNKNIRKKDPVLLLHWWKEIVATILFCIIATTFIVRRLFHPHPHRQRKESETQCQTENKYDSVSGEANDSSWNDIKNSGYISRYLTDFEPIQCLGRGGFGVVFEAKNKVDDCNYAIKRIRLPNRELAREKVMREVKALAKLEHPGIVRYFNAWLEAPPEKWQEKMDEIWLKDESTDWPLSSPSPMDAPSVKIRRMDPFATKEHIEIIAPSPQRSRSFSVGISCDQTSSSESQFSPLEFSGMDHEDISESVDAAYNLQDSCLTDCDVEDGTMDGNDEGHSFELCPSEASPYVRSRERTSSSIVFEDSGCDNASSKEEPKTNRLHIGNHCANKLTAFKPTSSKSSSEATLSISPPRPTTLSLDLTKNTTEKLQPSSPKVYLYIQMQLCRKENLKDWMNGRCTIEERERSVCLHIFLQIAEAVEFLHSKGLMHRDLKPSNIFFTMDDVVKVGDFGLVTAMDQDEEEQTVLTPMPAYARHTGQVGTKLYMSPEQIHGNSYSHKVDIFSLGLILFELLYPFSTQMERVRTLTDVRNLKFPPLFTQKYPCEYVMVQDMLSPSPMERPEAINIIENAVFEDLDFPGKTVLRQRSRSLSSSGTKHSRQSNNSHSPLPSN
DTT redox prof: compounds producing H2O2 with reducing agent – biochemical, NIH compound library profiling, artefact control for MLSCN library redox annotation, primary screen; DTT-dependent redox cycling H2O2, phenol red/HRP absorbance; 100% = 100 µM peroxide control, 0% = buffer; AID 878, 2007; activation, % at 10 µM; 0.03% of 200,000 active;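 active = activation of at least 50% relative to the plate's high and low controls in the primary single-dose screen; inactive = activation below 50%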;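 note: compound incubated with DTT at 0.8 mM final as the reducing agent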
TNF death inh: inhibitors of TNF-alpha triggered necroptosis, primary screen, cell-based, Jurkat FADD-/-, single concentration; activation (protection from cell death), % at 10 µM; 0.068% of 220,000 active; Jurkat FADD-/- TNF necroptosis rescue, ATP luminescence, 24 h; 0 = TNF only, 100 = no-TNF cells;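 active = activation, meaning protection from cell death, of at least 50% relative to plate controls; inactive = activation below 50%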;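 note: necroptosis triggered by 40 ng/mL TNF-alpha added together with compound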
Hits are given with their value. Rows were chosen to be rich in hits. Some 2.4% of all compounds tested hit in one or more screens of this group.

For CCOC(=O)C(=NC(C)CC)NNc1ccc(Br)cc1 (stereo not drawn) the results were WT yeast gro inh 70.3, PKD1 inh inactive, PERK inhibitor inactive, DTT redox prof inactive and TNF death inh inactive.
CNS(=O)(=O)c1cnccc1N1CCN(c2cccc(C(F)(F)F)c2)CC1 was read as WT yeast gro inh inactive, PKD1 inh inactive, zVAD death inh inactive, PERK inhibitor inactive, DTT redox prof inactive and TNF death inh inactive.
`CCOC(=O)c1c(-c2cccs2)csc1NC(=O)C(C)(C)C` gave WT yeast gro inh 59.7, PKD1 inh inactive, zVAD death inh inactive, PERK inhibitor inactive, DTT redox prof inactive and TNF death inh inactive.
COc1cc2c(cc1NC(=O)CSc1nc3ccccc3[nH]1)oc1ccccc12 was read as WT yeast gro inh 64, PKD1 inh inactive, zVAD death inh inactive, PERK inhibitor inactive, DTT redox prof inactive and TNF death inh inactive.
For O=C(Nc1nnc(C2=COCCO2)o1)c1ccc(Cl)cc1 the results were WT yeast gro inh 60, PKD1 inh inactive, zVAD death inh inactive, PERK inhibitor inactive, DTT redox prof inactive and TNF death inh inactive.
Screening O=C(NCCNC(=O)c1ccc([N+](=O)[O-])cc1)c1ccncc1 returned WT yeast gro inh inactive, PKD1 inh inactive, zVAD death inh inactive, PERK inhibitor inactive, DTT redox prof inactive and TNF death inh inactive.
Screening CC(C)(C)CC(C)(C)NC(=O)CSCC(=O)Nc1ccc2ccccc2c1 returned WT yeast gro inh 68.4, PKD1 inh inactive, zVAD death inh inactive, PERK inhibitor inactive, DTT redox prof inactive and TNF death inh inactive.
Screening O=C(/C(=C/O)N=Nc1cccc(C(F)(F)F)c1)c1ccccc1 returned WT yeast gro inh 95, PKD1 inh inactive, zVAD death inh inactive, PERK inhibitor inactive, DTT redox prof inactive and TNF death inh inactive.
Screening CCN1CCN(CCNC(=O)c2ccc3c(c2)N(Cc2ccc(F)cc2)C(=O)/C(=C/c2ccccc2)S3)CC1 returned WT yeast gro inh 86, PKD1 inh inactive, zVAD death inh inactive, PERK inhibitor inactive, DTT redox prof inactive and TNF death inh inactive.
`CCOC(=O)C1CCCN(C(=O)CN2C(=O)c3ccccc3C2=O)C1` (stereo not drawn) gave WT yeast gro inh inactive, PKD1 inh inactive, zVAD death inh inactive, PERK inhibitor inactive, DTT redox prof inactive and TNF death inh inactive.
For Cc1ccc([N+](=O)[O-])cc1N=Nc1c(-c2ccc([N+](=O)[O-])cc2)[nH]n(C(N)=S)c1=O the results were WT yeast gro inh inactive, PKD1 inh inactive, zVAD death inh inactive, PERK inhibitor inactive, DTT redox prof inactive and TNF death inh inactive.
For COCCCNC(=O)CS(=O)(=O)Cc1nc(-c2cccc(OC)c2)oc1C the results were WT yeast gro inh 75, PKD1 inh inactive, zVAD death inh inactive, PERK inhibitor inactive, DTT redox prof inactive and TNF death inh inactive.
COc1ccccc1S(=O)Cc1ccc(C(=O)O)o1 (stereo not drawn) was read as WT yeast gro inh inactive, PKD1 inh inactive, zVAD death inh inactive, PERK inhibitor inactive, DTT redox prof inactive and TNF death inh inactive.
COc1ccc(S(=O)(=O)N2c3ccccc3OCC2C(C)(C)C)cc1 (stereo not drawn) was read as WT yeast gro inh 77, PKD1 inh inactive, zVAD death inh inactive, PERK inhibitor inactive, DTT redox prof inactive and TNF death inh inactive.
Screening Cc1cc(C)c(C(=O)Nc2ccc(Br)c(C(F)(F)F)c2)c(C)c1 returned WT yeast gro inh 81.1, PKD1 inh inactive, zVAD death inh inactive, PERK inhibitor inactive and TNF death inh inactive.
Screening CC(C)CN(CC(C)C)S(=O)(=O)N1CCC(C(=O)NCCc2ccc(Cl)cc2)CC1 returned WT yeast gro inh inactive, PKD1 inh inactive, zVAD death inh inactive, PERK inhibitor inactive, DTT redox prof inactive and TNF death inh inactive.
`Cc1ccc(S(=O)(=O)N2CCN(c3ccnc4cc(Cl)ccc34)CC2)cc1` gave WT yeast gro inh 65, PKD1 inh inactive, zVAD death inh inactive, PERK inhibitor inactive, DTT redox prof inactive and TNF death inh inactive.

From PubChem BioAssay
